Results filed as inconclusive are left out. Unmarked numbers belong to inactive results. Activity calls are given as the source filed them. Calls follow the shape of the dose curve; as a rule, active = well fitted activation curve with a large enough effect; inconclusive = small, poorly fitted or top-dose-only effect; inactive = flat fitted curve, though single readings scatter.
assay: Parental Cell Counter Screen for Stat Signaling Pathway Assay; details: ME-180 (cervical carcinoma) parental cells, blue fluorescence artefact counter-screen; series mostly up to 38.3 µM; activity (fluorescence increase): at the top concentration
Excerpt: NIH Molecular Libraries Screening Centers Network [MLSCN] NIH Chemical Genomics Center [NCGC] MLSCN Grant: None NCGC Assay Overview: This assay is a counter screen for the Stat signaling pathway assay (PubChem AID 446). The Stat assay is cell-based and measures Interleukin 6 (IL-6) mediated modulation of a beta-lactamase reporter gene controlled by a STAT inducible element (SIE-bla cells, Invitrogen). IL-6 is a cytokine that signals via the JAK/STAT pathway and is implicated in cancer and inflammation. […] Compounds active in the parental ME-180 cells are likely fluorescent.
NCGC Assay Protocol Summary: Cells were trypsinized, washed in assay medium (AM, OPTI MEM with 0.5% fetal bovine serum, 0.1 mM nonessential amino acids, 1 mM sodium pyruvate, 10mM HEPES pH 7.3, 100U/ml penicillin, and 100 ug/ml streptomycin) and suspended at […] in AM. Approximately 2500 cells in 5 uL/well was dispensed into 1536-well plates and the cells were incubated overnight at 37 C. 23 nL of compound were delivered by a pin tool and 1 uL of IL-6 (40 pM final concentration in AM) was added. After plates were incubated at 37 C for 5 hrs, 1uL of detector mix (LiveBLAzerTM, Invitrogen) was added, the plates incubated at room temperature for 2.5 hrs, and fluorescence intensity at 460 and 530 nm emissions was measured at 405 nm excitation by an Envision (Perkin Elmer).

Structure (SMILES)	activity (fluorescence increase)	Potency
COc1ccc(C[C@@H]2C(=O)N[C@H](C)C(=O)N(C)[C@@H]3Cc4ccc(cc4)Oc4cc(ccc4O)C[C@H](C(=O)N[C@@H](C)C(=O)N[C@H](C)C(=O)N2C)N(C)C3=O)cc1	10.4%	–
CC(=O)Oc1ccc(C(c2ccc(OC(C)=O)cc2)c2ccccn2)cc1	10.2%	–
CC(C)(C)C1CCC2(CC1)C(C#N)=C(SCC(=O)Nc1ccccc1)NC(=O)C2C#N (stereo not given)	24.1%	–
CC[C@@H]1CN2CCc3cc(OC)c(OC)cc3[C@H]2C[C@@H]1C[C@@H]1NCCc2cc(OC)c(OC)cc21	9.35%	–
CCOC(=O)N1CCC(=C2c3ccc(Cl)cc3CCc3cccnc32)CC1	22.2%	–
CCc1cc2c(=O)c(-c3nc4ccccc4[nH]3)coc2cc1OC(=O)N1CCOCC1	–	12.6 µM (active)
C=CCn1c(SCC(=O)c2ccc(NS(=O)(=O)c3ccccc3)cc2)nnc1-c1cccs1	12%	–
C=C1C(=O)O[C@@H]2[C@H]3O[C@]3(C)CCC=C(C)CC[C@@H]12	-1.87%	–
Cn1c(NCc2ccccc2)nc2c1c(=O)n(Cc1ccc(Br)cc1)c(=O)n2C	13.9%	–
C=C1C(=O)O[C@@H]2[C@@H]1CC/C(C)=C\CC[C@@]1(C)O[C@H]21	28.3%	–
CC(C)(C)c1nnc2sc(SCC(=O)c3ccccc3)nn2c1=O	13.9%	–
N=C(N)SCc1cccc2c(=O)cc(-c3ccccc3)oc12	8.49%	–
CN(C)CCCN=c1c2ccccc2n(C)c2[nH]c(=O)n(C)c(=O)c12	8.49%	–
O=c1c(O)c(-c2ccc(O)c(O)c2)oc2cc(O)cc(O)c12	15.9%	–
CN(C)CCCn1c2c3ccccc3ccc2c2oc(=O)c3ccccc3c21	–	12.6 µM (active)
CCCCSc1nc(N)c(C#N)c(-c2cccs2)c1C#N	38%	–
COc1cccc2c1[C@H](CO)N1[C@H](C#N)[C@@H]3C[C@H](C(=O)O)[C@@H]([C@@H]1C2)N3C	12.3%	–
ClC(Br)=C(n1cnc2ccccc21)n1cnc2ccccc21	11.1%	–
Cn1c(N2CCOCC2)nc2c1c(=O)n(Cc1ccc(Cl)c(Cl)c1)c(=O)n2C	13%	–
Clc1ccc(-c2nnc3sc(Cc4cccs4)nn23)cc1	4.63%	–

Structure (SMILES)	activity (fluorescence increase)	Potency
CC(C)N1CC=C2C(C#N)=C(N)C(C#N)(C#N)C(c3ccccc3)C2C1 (stereo not given)	–	5.01 µM (active)
CCNC(=O)c1cc2c(=O)n3cccc(C)c3nc2n(CCc2ccccc2)c1=N	–	12.6 µM (active)
COc1cccc2c1C(=N)c1c(O)c3c(c(O)c1C2=O)C[C@](O)(C(C)=O)C[C@@H]3O[C@H]1C[C@H](N)[C@@H](O)[C@H](C)O1	16%	–
CCSc1nc(N)c(C#N)c(-c2ccccc2Cl)c1C#N	13.9%	–
CCN(CC)CCN1C(=O)c2cccc3cc(N)cc(c23)C1=O	3.77%	–
ClC(=Nc1cccc2ccccc12)N(c1ccccc1)c1ccccc1	7.48%	–
O=c1c(O)c(-c2ccc(O)cc2)oc2cc(O)ccc12	9.35%	–
CCN(CC)CCNc1ccc(CO)c2sc3ccccc3c(=O)c12	-13.1%	–
CCOC(=O)CCc1c(C)c(C#N)c2[nH]c3ccccc3n2c1=O	16.7%	–
CN(C)S(=O)(=O)c1ccc2c(c1)/C(=C/c1cc3c([nH]1)CCCC3)C(=O)N2	1.89%	–
Cc1ccc(CNC(=O)c2cc3c(=O)n4ccccc4nc3n(CC3CCCO3)c2=N)cc1 (stereo not given)	–	10 µM (active)
Nc1ncnc2c1ncn2[C@@H]1O[C@H](CO)[C@@H](O)[C@H]1O	1.85%	–
NS(=O)(=O)c1ccc(N=Nc2cc3ccccc3c(C(=O)O)c2O)cc1	4.72%	–
COc1ccc(-c2nn3c(COc4ccccc4)nnc3s2)cc1OC	10.2%	–
Nc1ncnc2c1ncn2[C@@H]1O[C@@H](CO)[C@H](O)[C@@H]1O	11.2%	–
C[n+]1cc2c3c(ccc2c2ccc4cc5c(cc4c21)OCO5)OCO3	–	10 µM (active)
O=C1CC(N(O)C2CC(=O)N(Cc3ccccc3)C2=O)C(=O)N1Cc1ccccc1 (stereo not given)	21.3%	–
CC1(C)Cc2c(C#N)c(NCCc3ccccc3)nc(-c3ccco3)c2CO1	–	5.01 µM (active)
OC[C@@H]1CCC[C@H](n2cnc3c(=S)nc[nH]c32)O1	5.56%	–
O=C(Oc1oc(-c2ccco2)nc1C=Nc1ccccc1)c1ccoc1	3.7%	–
